Common to all, as to set-up: scale not given: direction of the effect not stated beside the values
Assay [1] addresses Protein translocase subunit SecA (Escherichia coli (strain K12)) (UniProt P10408). Nature of the assay: Assay to Identify E. coli SecA ATPase Inhibitors. The class given is functional. The following applies: 30 µM.
Assay [2] deals with T1, Ubiquitin-activating enzyme e1, putative (Leishmania donovani (strain BPK282A1)) (UniProt E9BSI1).
T1 sequence (whole entry): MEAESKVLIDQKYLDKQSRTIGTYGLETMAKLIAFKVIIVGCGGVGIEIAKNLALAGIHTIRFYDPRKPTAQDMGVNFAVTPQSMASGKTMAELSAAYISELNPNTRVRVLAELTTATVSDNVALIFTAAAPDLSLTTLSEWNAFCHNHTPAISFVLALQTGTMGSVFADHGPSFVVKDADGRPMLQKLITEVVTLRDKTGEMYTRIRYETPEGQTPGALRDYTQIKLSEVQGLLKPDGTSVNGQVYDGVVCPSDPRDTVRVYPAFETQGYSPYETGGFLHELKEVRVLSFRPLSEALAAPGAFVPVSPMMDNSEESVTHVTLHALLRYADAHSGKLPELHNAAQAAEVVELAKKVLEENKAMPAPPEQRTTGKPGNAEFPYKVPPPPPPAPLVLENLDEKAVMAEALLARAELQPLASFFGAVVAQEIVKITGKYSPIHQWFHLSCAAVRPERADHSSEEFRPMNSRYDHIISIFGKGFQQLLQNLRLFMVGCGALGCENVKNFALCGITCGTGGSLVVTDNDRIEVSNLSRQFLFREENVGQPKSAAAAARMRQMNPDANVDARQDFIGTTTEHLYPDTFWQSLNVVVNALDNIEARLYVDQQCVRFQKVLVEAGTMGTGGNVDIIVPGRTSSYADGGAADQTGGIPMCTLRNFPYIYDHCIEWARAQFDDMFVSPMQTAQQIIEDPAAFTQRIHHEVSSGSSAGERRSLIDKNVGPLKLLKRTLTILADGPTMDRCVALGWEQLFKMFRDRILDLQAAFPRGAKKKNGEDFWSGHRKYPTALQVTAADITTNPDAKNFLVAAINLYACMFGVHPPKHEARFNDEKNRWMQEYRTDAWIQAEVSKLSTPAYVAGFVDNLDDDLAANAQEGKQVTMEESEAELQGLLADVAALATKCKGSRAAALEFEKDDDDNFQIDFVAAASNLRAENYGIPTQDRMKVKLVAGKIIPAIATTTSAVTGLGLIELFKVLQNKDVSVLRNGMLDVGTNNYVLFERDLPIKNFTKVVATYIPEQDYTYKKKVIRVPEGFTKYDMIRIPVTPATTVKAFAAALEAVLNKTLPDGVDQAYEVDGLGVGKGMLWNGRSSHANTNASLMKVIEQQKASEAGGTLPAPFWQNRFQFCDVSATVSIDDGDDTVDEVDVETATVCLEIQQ
The assay can be described thus: Leishmania donovani Ubiquitin Activating Enzyme (LdE1). The class given is functional. The following applies: 30 µM.

The target of assay [3] is AMP-activated protein kinase, AMPK (Homo sapiens) (UniProt P54646+O43741+P54619+Q9UGJ0+Q9Y478+Q13131+Q9UGI9). Nature of the assay: AMP-dependent Kinase enzyme assay. An in vitro enzyme assay that detects ADP turnover that is directly proportional to AMPK activity. This uses naive AMPK that is activated during the assay with MK-8722. The class given is functional. The following applies: 30 µM.

The target of assay [4] is Sialic acid-binding Ig-like lectin 9 (Homo sapiens) (UniProt Q9Y336). The assay can be described thus: Hs-Siglec9 ALPHAscreen SOP 20170721. Conditions: 10 µM.
Chain of Sialic acid-binding Ig-like lectin 9 (Homo sapiens) (Q9Y336 whole entry): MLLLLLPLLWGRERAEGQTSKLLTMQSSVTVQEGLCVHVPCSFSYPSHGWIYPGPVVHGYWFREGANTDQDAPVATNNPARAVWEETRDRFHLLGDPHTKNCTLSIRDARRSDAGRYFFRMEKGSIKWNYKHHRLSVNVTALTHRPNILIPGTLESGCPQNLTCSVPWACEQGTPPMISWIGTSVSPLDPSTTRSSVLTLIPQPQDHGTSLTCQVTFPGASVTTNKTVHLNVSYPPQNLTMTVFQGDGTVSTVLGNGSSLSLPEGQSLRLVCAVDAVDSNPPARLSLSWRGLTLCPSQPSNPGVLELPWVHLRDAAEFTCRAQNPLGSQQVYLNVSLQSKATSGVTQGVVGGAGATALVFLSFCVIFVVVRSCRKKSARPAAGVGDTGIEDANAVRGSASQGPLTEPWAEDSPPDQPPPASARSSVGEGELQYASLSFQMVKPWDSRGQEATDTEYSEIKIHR
For another assay, the system named is Trypanosoma cruzi. Nature of the assay: Trypanosoma cruzi phosphomannomutase and mannose-1-phosphate guanylyltransferase assay. Format: functional. Conditions: 10 µM.
Assay [5] has as its target T2, Arginase-2, mitochondrial (Homo sapiens) (UniProt P78540).
T2 sequence (whole entry): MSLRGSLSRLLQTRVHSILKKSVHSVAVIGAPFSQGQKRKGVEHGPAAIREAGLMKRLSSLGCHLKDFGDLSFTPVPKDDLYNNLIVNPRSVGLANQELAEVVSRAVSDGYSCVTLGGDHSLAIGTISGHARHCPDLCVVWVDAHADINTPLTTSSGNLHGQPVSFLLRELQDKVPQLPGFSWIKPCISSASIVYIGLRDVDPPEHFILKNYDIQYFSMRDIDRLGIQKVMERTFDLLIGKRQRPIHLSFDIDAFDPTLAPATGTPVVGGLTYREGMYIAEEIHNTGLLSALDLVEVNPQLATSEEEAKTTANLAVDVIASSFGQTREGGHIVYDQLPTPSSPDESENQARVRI
The assay can be described thus: in vitro enzyme assay to detect the production of urea directly proportional to the activity of Arginase II. Further: in the data most compounds retested in dose-response had high values. Format: functional. The following applies: 33.3 µM.

Assay [6] addresses T3, Proteasome subunit beta (Trypanosoma cruzi) (UniProt O96673).
T3 sequence (whole entry): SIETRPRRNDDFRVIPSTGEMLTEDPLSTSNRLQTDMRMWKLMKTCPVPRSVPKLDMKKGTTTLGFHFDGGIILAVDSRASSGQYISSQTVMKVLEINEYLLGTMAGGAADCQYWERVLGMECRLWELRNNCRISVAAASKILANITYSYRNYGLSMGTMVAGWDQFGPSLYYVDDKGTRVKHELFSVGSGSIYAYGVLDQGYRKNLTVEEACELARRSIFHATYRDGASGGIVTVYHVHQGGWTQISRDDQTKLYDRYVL
The assay can be described thus: Trypanosoma cruzi proteasome chymotrypsin-like activity (TcProtChymo) assay. Further: in the data most compounds retested in dose-response had high values. The following applies: 9.37 µM. The class given is functional.

Another assay is filed under the species Homo sapiens. Nature of the assay: To identify inhibition of the IFN signalling (Jak-Stat) pathway via expression of an eGFP reporter gene under the control of an IFN-stimulated response element (ISRE) containing MxA promoter. The class given is functional. The following applies: 30 µM. For orientation: A reporter such as luciferase makes a cellular process visible.

Assay [7] deals with T4, Tyrosyl-tRNA synthetase, putative (Trypanosoma cruzi (strain CL Brener)) (UniProt Q4DSP6).
T4 sequence (whole entry): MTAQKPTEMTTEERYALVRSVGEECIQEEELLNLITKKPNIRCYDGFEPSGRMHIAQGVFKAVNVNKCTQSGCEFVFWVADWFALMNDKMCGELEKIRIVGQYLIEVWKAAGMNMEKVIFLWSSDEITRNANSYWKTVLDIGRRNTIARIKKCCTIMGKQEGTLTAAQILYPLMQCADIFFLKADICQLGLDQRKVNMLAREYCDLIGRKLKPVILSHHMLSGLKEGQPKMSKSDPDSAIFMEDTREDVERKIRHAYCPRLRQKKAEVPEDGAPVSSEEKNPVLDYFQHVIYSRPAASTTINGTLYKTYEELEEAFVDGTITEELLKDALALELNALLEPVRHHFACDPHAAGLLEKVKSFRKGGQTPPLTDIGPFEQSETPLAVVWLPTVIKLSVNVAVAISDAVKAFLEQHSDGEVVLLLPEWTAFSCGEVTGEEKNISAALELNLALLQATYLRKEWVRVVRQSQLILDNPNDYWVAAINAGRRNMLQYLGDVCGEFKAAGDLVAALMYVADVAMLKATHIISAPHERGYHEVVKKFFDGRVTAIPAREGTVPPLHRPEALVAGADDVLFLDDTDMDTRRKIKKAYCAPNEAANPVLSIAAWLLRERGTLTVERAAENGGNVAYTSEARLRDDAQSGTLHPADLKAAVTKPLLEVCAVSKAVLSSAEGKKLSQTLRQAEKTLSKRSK
Nature of the assay: Trypanosoma cruzi tyrosyl tRNA synthetase (TcYRS) _High Tyrosine SOP. Further: in the data most compounds retested in dose-response had high values. Format: functional. The following applies: 30 µM.

Assay [8] deals with T4, Tyrosyl-tRNA synthetase, putative (Trypanosoma cruzi (strain CL Brener)). The assay can be described thus: Trypanosoma cruzi tyrosyl tRNA synthetase (TcYRS) SOP. The class given is functional. Conditions: 30 µM.
Assay [9] has as its target Chromo domain-containing protein 1 (Saccharomyces cerevisiae (strain ATCC 204508 / S288c) (Baker's yeast)) (UniProt P32657). Nature of the assay: ScCHD-1 Enzyme Inhibition Assay. Further: in the data most compounds retested in dose-response had high values. Format: functional. The following applies: 30 µM.

For some assays here: Results with a measured potency or affinity are listed apart.

Chain of Protein translocase subunit SecA (Escherichia coli (strain K12)) (P10408 whole entry): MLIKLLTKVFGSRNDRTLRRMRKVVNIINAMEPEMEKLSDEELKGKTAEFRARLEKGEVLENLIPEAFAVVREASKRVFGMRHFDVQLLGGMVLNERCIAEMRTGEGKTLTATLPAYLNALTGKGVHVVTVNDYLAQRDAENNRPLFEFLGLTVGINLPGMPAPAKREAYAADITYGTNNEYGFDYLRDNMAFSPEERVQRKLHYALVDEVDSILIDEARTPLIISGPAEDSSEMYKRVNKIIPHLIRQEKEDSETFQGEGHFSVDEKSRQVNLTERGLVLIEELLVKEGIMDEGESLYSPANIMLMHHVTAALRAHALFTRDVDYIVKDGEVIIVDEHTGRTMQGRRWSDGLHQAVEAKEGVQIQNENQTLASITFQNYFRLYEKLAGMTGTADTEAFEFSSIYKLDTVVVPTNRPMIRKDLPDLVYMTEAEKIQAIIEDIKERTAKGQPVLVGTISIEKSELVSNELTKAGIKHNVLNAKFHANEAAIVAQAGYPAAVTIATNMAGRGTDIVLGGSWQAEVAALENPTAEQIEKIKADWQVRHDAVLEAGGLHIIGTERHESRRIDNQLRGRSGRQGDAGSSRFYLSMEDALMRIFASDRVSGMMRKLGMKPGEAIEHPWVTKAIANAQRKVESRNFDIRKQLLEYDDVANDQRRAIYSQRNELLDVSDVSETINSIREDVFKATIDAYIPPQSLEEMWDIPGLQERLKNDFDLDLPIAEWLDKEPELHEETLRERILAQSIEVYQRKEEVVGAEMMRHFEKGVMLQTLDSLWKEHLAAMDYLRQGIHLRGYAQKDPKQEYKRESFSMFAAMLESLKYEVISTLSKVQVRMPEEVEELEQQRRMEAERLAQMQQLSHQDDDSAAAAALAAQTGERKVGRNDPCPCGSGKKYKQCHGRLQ
Chain of Chromo domain-containing protein 1 (Saccharomyces cerevisiae (strain ATCC 204508 / S288c) (Baker's yeast)) (P32657 whole entry, the tested form may be a part): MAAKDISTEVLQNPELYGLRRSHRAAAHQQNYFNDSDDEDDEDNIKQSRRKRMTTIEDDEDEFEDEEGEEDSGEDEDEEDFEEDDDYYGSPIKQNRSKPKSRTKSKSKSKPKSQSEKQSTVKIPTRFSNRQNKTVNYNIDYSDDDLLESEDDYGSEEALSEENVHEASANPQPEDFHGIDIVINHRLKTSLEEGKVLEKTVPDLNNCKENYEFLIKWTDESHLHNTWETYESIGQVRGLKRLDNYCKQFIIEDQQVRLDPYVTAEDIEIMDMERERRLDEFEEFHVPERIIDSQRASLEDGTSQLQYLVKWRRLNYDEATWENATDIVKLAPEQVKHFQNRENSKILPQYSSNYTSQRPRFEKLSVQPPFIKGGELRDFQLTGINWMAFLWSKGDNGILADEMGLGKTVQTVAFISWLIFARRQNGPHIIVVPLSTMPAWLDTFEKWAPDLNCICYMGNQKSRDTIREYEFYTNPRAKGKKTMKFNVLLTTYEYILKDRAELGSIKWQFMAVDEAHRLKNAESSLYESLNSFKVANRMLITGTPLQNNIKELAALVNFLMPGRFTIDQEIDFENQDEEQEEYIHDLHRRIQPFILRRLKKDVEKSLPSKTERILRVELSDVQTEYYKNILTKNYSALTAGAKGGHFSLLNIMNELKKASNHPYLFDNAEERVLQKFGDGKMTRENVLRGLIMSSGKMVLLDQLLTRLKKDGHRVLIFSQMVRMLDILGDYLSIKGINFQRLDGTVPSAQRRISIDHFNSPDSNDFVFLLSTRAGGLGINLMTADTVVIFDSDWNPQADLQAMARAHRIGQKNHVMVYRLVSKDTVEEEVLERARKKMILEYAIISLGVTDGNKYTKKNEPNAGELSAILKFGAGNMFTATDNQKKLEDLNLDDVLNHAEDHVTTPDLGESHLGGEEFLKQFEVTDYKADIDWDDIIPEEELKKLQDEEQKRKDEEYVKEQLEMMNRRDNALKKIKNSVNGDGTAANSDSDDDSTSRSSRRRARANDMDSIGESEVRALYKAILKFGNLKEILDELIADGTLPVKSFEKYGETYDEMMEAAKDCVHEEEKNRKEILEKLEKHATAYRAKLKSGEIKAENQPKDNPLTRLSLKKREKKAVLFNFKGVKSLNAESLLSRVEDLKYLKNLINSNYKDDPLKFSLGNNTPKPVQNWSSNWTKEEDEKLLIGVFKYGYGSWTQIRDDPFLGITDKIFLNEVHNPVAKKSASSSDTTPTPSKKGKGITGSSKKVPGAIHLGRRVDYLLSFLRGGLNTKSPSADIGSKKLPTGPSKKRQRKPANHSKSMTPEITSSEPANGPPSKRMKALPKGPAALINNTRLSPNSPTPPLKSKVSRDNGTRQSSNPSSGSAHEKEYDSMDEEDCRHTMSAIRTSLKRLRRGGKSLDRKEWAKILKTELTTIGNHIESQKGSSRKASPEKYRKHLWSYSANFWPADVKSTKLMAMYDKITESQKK

Take `Cc1ccc(-c2noc(CN3CCOC(CN(C)C)C3)n2)cc1F` (stereo not given): the Percent Effect in assay [1] is -2.58%; in assay [2], -8.11%; in assay [3], -2.88%; in assay [4], 2.97%; in the assay on Trypanosoma cruzi it was -3.99%; in [5], -4.25%. Also, the Percent Effect in [6] was -0.539%; in the assay listed under Homo sapiens, 20.6%; in assay [7], 1.98%; in assay [8], -1.22%; in assay [9], 2.19%.
`C[C@H]1C[C@H]2CN(C(=O)c3ccncn3)CC[C@H]2O1`: the Percent Effect in [1] was -6.88%; in assay [2] it was 2.7%; in assay [3], -0.849%; in [4] it was -1.39%; in the assay with Trypanosoma cruzi it was 2.54%; in assay [5], 2.08%. The Percent Effect in assay [6] was 12.1%; in the assay listed under Homo sapiens, -0.328%; in [7], 6.93%; in [8], 1.22%; in [9] it was -3.3%.
`CCN(CC1CCCO1)C(=O)Nc1cc(C(=O)OC)ccc1F` (stereo not given): the Percent Effect in assay [1] was -2.67%; in [2] it was 7.59%; in [3] it was 1.58%; in [4], 13.4%; with Trypanosoma cruzi, -1.98%; in assay [5], 1.9%. Besides, the Percent Effect in assay [6] was 2.21%; in the assay listed under Homo sapiens it was 0.11%; in assay [7] it was 3.45%; in assay [8] it was 8.86%; in [9] it was -8.28%.
Take `Cc1cc(C)nc(N2Cc3cnn(Cc4ccc(F)cc4)c3C2)n1`: the Percent Effect in assay [1] is -6.24%; in [2], -2.67%; in assay [3], 1.55%; in assay [4], -0.223%; in the assay on Trypanosoma cruzi it was -7.5%; in assay [5], -2.6%. Also, the Percent Effect in assay [6] was 10.6%; in the assay listed under Homo sapiens, 33.6%; in assay [7], -6.01%; in [8], -6.17%; in assay [9], -5.39%.
For `CC(=O)N1CCO[C@@H]2CN(C(=O)c3cc(C)oc3C)CC[C@@H]2C1`, the Percent Effect in assay [1] was -6.41%; in [2] it was 10.8%; in assay [3], -31.2%; in assay [4], -10.6%; with Trypanosoma cruzi, -1.07%; in assay [5], 0.319%. For the same molecule, the Percent Effect in [6] is 7.75%; in the assay filed under Homo sapiens, 19.1%; in assay [7], 0%; in [8], 0%; in assay [9], -3.96%.
For the molecule `CCC(CC)C(CNC(=O)Nc1cc(C)nn1C)N1CCOCC1` (stereo not given), the Percent Effect in assay [1] is -4.23%; in [2] it was 17.7%; in assay [3], 3.07%; in assay [4], -7.11%; in the assay with Trypanosoma cruzi, 9.54%; in assay [5] it was -5.32%. Besides, the Percent Effect in [6] is 9.75%; in the assay listed under Homo sapiens it was 4.35%; in [7], 8.37%; in assay [8] it was 11.4%; in assay [9] it was -9.76%.
Consider `CCC1=N[C@@]2(CC[C@@H]3CN(C(=O)NC(C)C)C[C@@H]32)C(=O)N1C`, for which the Percent Effect in assay [1] is -5.93%; in assay [2], 18.9%; in [3], -5.97%; in assay [4], 2.32%; in the assay with Trypanosoma cruzi, 3.12%; in [5] it was 2.92%. Moreover, the Percent Effect is 10.9% in [6]; 1.5% in the assay listed under Homo sapiens; 3.96% in [7]; 18.3% in assay [8]; -6.51% in assay [9].
Turning to `Cc1cccnc1NC(=O)C(C)Cn1nc(C(F)(F)F)cc1C` (stereo not given), the Percent Effect is -1.64% in assay [1]; -4% in assay [2]; 2.53% in assay [3]; 4.76% in [4]; -3.73% in the assay on Trypanosoma cruzi; -1.94% in [5]. Also, the Percent Effect in assay [6] is 11.8%; in the assay filed under Homo sapiens, -10.4%; in assay [7], 3.17%; in assay [8], 2.56%; in assay [9] it was -1.89%.
Take `CCn1nc(C)c2nnn(CC(=O)Nc3c(C)cccc3C)c(=O)c21`: the Percent Effect in [1] is -7.15%; in assay [2] it was 17.3%; in assay [3] it was -10.2%; in assay [4] it was -3.51%; with Trypanosoma cruzi, 5.5%; in [5] it was -2.99%. In addition, the Percent Effect in [6] was 5.73%; in the assay listed under Homo sapiens it was 4.38%; in [7], 6.35%; in assay [8] it was 12.8%; in assay [9], -16.1%.
In the case of `c1ccc(-c2ncc(CNC3CCc4ncnn4C3)cn2)cc1` (stereo not given), the Percent Effect is -5% in assay [1]; 8.86% in [2]; 6.48% in [3]; -1.35% in assay [4]; -1.33% in the assay with Trypanosoma cruzi; 9.25% in [5]. Besides, the Percent Effect in assay [6] was 3.26%; in the assay listed under Homo sapiens, -3.68%; in [7], 7.29%; in assay [8], 10.1%; in assay [9], -13.8%.

The record behind these values is ChEMBL document CHEMBL3988442, “University of Dundee, Small-Polar-MMV Screening Library” (2021).
